In general, viability refers to a read-out of living cells in per cent, often relative to untreated cells.

Inconclusive results are not listed. Unmarked numbers belong to inactive results. Active and inactive are the calls of the source. Calls come from the whole dose curve; as a rule, active = well fitted curve in the direction sought with a large enough effect; inconclusive = small, poorly fitted or top-dose-only effect, or another doubt; inactive = no such curve, though single readings can be large; an effect the other way counts as inactive or inconclusive.

Assay [1] is described as follows: Quantitative High-Throughput drug screen in 47 multiple myeloma cell lines against the NCATS MIPE library collection: LP1_DSMZ cell viability assay (AID 1918982). Note: nearly all actives have a fitted effect of over 35% in size. Note: potency is the fitted concentration of half-maximal effect. The method in brief:
(§1)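 Viability after 48 h drug exposure was measured as ATP-dependent luminescence. Cells, 500 per well, sat at 37 °C under 5% CO2; DMSO wells set 100%, media-only wells 0%.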

Assay [2] in a line: Quantitative High-Throughput drug screen in 47 multiple myeloma cell lines against the NCATS MIPE library collection: L363_DSMZ cell viability assay (AID 1918984). Note: nearly all actives have a fitted effect of over 40% in size. Note: potency is the fitted concentration of half-maximal effect. To be noted: L363 myeloma viability, CellTiter-Glo ATP luminescence, 48 h; viability (% of control): at 45.8 µM (top of the series). Summed up:
as §1
For orientation: ATP-based viability assays read luminescence as a measure of living cells.

Assay [3] can be described thus: Quantitative High-Throughput drug screen in 47 multiple myeloma cell lines against the NCATS MIPE library collection: OCIMY5_PLB cell viability assay (AID 1918988). Note: potency is the fitted concentration of half-maximal effect; nearly all actives have a fitted effect of over 65% in size. Summed up: as §1
The nature of assay [4]: Quantitative High-Throughput drug screen in 47 multiple myeloma cell lines against the NCATS MIPE library collection: OPM1_PLB cell viability assay (AID 1918989). Note: nearly all actives have a fitted effect of over 40% in size. Note: potency is the fitted concentration of half-maximal effect. The method in brief:
as §1

Assay [5] can be described thus: Quantitative High-Throughput drug screen in 47 multiple myeloma cell lines against the NCATS MIPE library collection: SKMM1_PLB cell viability assay (AID 1919863). Note: nearly all actives have a fitted effect of over 35% in size. Note: potency is the fitted concentration of half-maximal effect. To be noted: SKMM1 myeloma viability, CellTiter-Glo ATP, 48 h; viability: hits give low values. The method in brief:
as §1

A short description of assay [6]: Quantitative High-Throughput drug screen in 47 multiple myeloma cell lines against the NCATS MIPE library collection: U266_ATCC cell viability assay (AID 1919864). Note: nearly all actives have a fitted effect of over 35% in size. Note: potency is the fitted concentration of half-maximal effect. The method in brief: as §1
Assay [7] is described as follows: Quantitative High-Throughput drug screen in 47 multiple myeloma cell lines against the NCATS MIPE library collection: XG6_PLB cell viability assay (AID 1919865). Note: nearly all actives have a fitted effect of over 40% in size. Note: potency is the fitted concentration of half-maximal effect. Summed up:
as §1

Assay [8] in a line: Quantitative High-Throughput drug screen in 47 multiple myeloma cell lines against the NCATS MIPE library collection: XG1_PLB cell viability assay (AID 1919866). Note: nearly all actives have a fitted effect of over 35% in size. Note: potency is the fitted concentration of half-maximal effect. The method in brief: as §1
The nature of assay [9]: Quantitative High-Throughput drug screen in 47 multiple myeloma cell lines against the NCATS MIPE library collection: VP6_DJ cell viability assay (AID 1919867). Note: nearly all actives have a fitted effect of over 40% in size. Note: potency is the fitted concentration of half-maximal effect. Summed up:
as §1

Assay [10] in a line: Quantitative High-Throughput drug screen in 47 multiple myeloma cell lines against the NCATS MIPE library collection: PE2_PLB cell viability assay (AID 1919869). Note: nearly all actives have a fitted effect of over 35% in size. Note: potency is the fitted concentration of half-maximal effect. The method in brief:
as §1

Assay [11] in a line: Quantitative High-Throughput drug screen in 47 multiple myeloma cell lines against the NCATS MIPE library collection: PCM6_Riken cell viability assay (AID 1919870). Note: nearly all actives have a fitted effect of over 30% in size. Note: potency is the fitted concentration of half-maximal effect. Summed up:
as §1

The nature of assay [12]: Quantitative High-Throughput drug screen in 47 multiple myeloma cell lines against the NCATS MIPE library collection: RPMI8226_ATCC cell viability assay (AID 1919871). Note: nearly all actives have a fitted effect of over 30% in size. Note: potency is the fitted concentration of half-maximal effect. The method in brief: as §1
Assay [13] is described as follows: Quantitative High-Throughput drug screen in 47 multiple myeloma cell lines against the NCATS MIPE library collection: KMS11_JCRBsus cell viability assay (AID 1919873). Note: nearly all actives have a fitted effect of over 50% in size. Note: potency is the fitted concentration of half-maximal effect. The method in brief: as §1
A short description of assay [14]: Quantitative High-Throughput drug screen in 47 multiple myeloma cell lines against the NCATS MIPE library collection: KMS28BM_JCRB cell viability assay (AID 1919874). Note: nearly all actives have a fitted effect of over 35% in size. Note: potency is the fitted concentration of half-maximal effect. Summed up: as §1
Assay [15] can be described thus: Quantitative High-Throughput drug screen in 47 multiple myeloma cell lines against the NCATS MIPE library collection: OCIMY7_PLB cell viability assay (AID 1918987). Note: potency is the fitted concentration of half-maximal effect; nearly all actives have a fitted effect of over 65% in size. To be noted: OCI-MY7 myeloma viability, CellTiter-Glo ATP, 48 h; viability (% of DMSO): at 45.8 µM (top of the series). Summed up:
as §1

A short description of assay [16]: Quantitative High-Throughput drug screen in 47 multiple myeloma cell lines against the NCATS MIPE library collection: KMS28PE_JCRB cell viability assay (AID 1918983). Note: nearly all actives have a fitted effect of over 35% in size. Note: potency is the fitted concentration of half-maximal effect. Summed up: as §1
Assay [17] is described as follows: Quantitative High-Throughput drug screen in 47 multiple myeloma cell lines against the NCATS MIPE library collection: OPM2_DSMZ cell viability assay (AID 1919872). Note: nearly all actives have a fitted effect of over 30% in size. Note: potency is the fitted concentration of half-maximal effect. The method in brief: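 CellTiter-Glo ATP luminescence gave viability after 48 h compound treatment at 37C of 500 multiple myeloma cells per well. Normalisation used DMSO-only wells as 100% and media-only wells as 0% viability; primary qHTS of approved and investigational drugs.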

A short description of assay [18]: Quantitative High-Throughput drug screen in 47 multiple myeloma cell lines against the NCATS MIPE library collection: UTMC2_PLB cell viability assay (AID 1919868). Note: nearly all actives have a fitted effect of over 55% in size. Note: potency is the fitted concentration of half-maximal effect. The following applies: CellTiter-Glo ATP luminescence, 48 h; viability (% of DMSO control): at 45.8 µM (top of the series). Summed up:
as §1

Assay [19] in a line: Quantitative High-Throughput drug screen in 47 multiple myeloma cell lines against the NCATS MIPE library collection: KMS34_JCRB cell viability assay (AID 1918985). Summed up: as §1
Assay [20] has as its target Cytochrome P450 3A4 (Homo sapiens) (UniProt P08684). Nature of the assay: qHTS for inhibitors of CYP3A4 against the NCATS DSHEA and TCM libraries (AID 1919971).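 Note: % is set by controls: 0 for no effect and ±100 for the full control effect; inhibition lowers luminescence from luciferin made by CYP3A4.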 The method in brief:
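Luminescent P450-Glo readout. Enzyme plus pro-luciferin substrate in manufacturer buffer (typically 100 mM KPO4); 15 min RT preincubation; 1x NADPH regenerating system, 30-45 min RT in the dark; detection reagent 30 min.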
In general terms: qHTS replaces the single test concentration by a dilution series.

Sequence of Cytochrome P450 3A4 (Homo sapiens) (P08684 whole entry, looked up): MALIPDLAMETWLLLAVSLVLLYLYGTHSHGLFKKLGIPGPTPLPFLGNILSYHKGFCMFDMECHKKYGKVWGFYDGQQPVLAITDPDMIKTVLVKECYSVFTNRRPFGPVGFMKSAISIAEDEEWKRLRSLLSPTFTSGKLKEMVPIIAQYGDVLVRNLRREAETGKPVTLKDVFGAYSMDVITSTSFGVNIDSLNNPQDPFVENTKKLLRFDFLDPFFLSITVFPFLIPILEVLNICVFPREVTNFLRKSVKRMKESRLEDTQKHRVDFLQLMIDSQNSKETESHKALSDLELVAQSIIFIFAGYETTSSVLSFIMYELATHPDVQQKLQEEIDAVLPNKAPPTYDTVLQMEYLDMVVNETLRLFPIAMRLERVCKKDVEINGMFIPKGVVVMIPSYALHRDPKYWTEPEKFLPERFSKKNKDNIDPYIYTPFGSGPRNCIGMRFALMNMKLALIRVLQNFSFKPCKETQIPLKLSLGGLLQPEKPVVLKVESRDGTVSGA

Consider `COc1ccc2nc3cc(Cl)ccc3c(Nc3cc(CN4CCCC4)c(O)c(CN4CCCC4)c3)c2n1`, for which the Potency in assay [1] was 20.9 µM (active); in assay [2], 16.6 µM (active); in [3], 18.7 µM (active); in [4] it was 23.5 µM (active); in [5], 14.8 µM (active); in assay [6] it was 23.5 µM (active). The Potency in assay [7] was 14.8 µM (active); in assay [8], 18.7 µM (active); in [9], 9.35 µM (active); in [10], 18.7 µM (active); in assay [11] it was 16.6 µM (active); in assay [12] it was 18.7 µM (active). Besides, the values for the Potency in [13] and in assay [14] were 16.6 µM (active) and 23.5 µM (active), respectively.

For the molecule `CC[C@H](C)n1cc(C)c2c(C(=O)NCc3c(C)cc(C)[nH]c3=O)cc(-c3ccc(N4CCNCC4)nc3)cc21`, the Potency in assay [1] was 23.5 µM (active); in [15], 23.5 µM (active); in [3], 23.5 µM (active); in assay [5], 20.9 µM (active); in assay [6], 16.6 µM (active); in assay [7], 16.6 µM (active). In addition, the Potency in assay [8] is 9.35 µM (active); in assay [9] it was 11.8 µM (active); in assay [10] it was 23.5 µM (active); in assay [13], 23.5 µM (active); in assay [14] it was 23.5 µM (active). Moreover, in assay [2], the Potency result was “inactive”.

Take `COc1nccc(-c2c(-c3ccc(F)cc3)ncn2C2CCNCC2)n1`: the Potency entry in assay [1], in assay [6] and in assay [17] was “inactive” in each case. The Potency in assay [16] was 13.2 µM (active); in [3] it was 16.6 µM (active); in [5] it was 9.35 µM (active); in [8], 14.8 µM (active); in assay [14] it was 0.469 µM (active).

As to `O=C(c1ccc(C(=O)N2CCC(N3CCCC3)CC2)c(Nc2ccccc2)c1)N1CCC(N2CCCC2)CC1`, the Potency entry in assay [1], in [2], in assay [4], in assay [6], in [7] and in assay [18] was “inactive” in each case. Also, the Potency result in [10], in assay [12] and in assay [13] was “inactive” each time. In addition, the Potency in [5] is 6.62 µM (active).

Consider `COc1ccc2c(c1)c(C1=C(c3c[nH]c4ccccc34)C(=O)NC1=O)cn2CCCN(C)C`, for which the Potency result in assay [1] is “inactive”. Moreover, the Potency is 13.2 µM (active) in assay [2]; 14.8 µM (active) in [19]; 37.2 µM (active) in assay [3]; 23.5 µM (active) in assay [4]; 26.4 µM (active) in assay [6]; 23.5 µM (active) in assay [11]. The Potency in [13] was 23.5 µM (active).

`COc1nc(C)cnc1NS(=O)(=O)c1cccnc1-c1ccc(-c2nnco2)cc1`: the Potency result in assay [1], in [2], in assay [6], in assay [7], in assay [8] and in assay [9] was “inactive” in each case. Also, the Potency entry in assay [18], in assay [10], in assay [11], in assay [17], in assay [13] and in assay [14] was “inactive” each time. For the same molecule, the viability in assay [5] is 126%.

In the case of `C[C@]12C=CC(=O)C=C1CC[C@@H]1[C@@H]2[C@@H](O)C[C@@]2(C)[C@@H]1CC[C@]2(O)C(=O)CO`, the Potency was 0.0469 µM (active) in assay [1], 1.48 µM (active) in assay [5], 0.187 µM (active) in [12] and 0.0935 µM (active) in assay [13]. Also, the Potency entry in assay [16], in [6], in [7], in assay [10], in assay [11] and in assay [17] was “inactive” each time. Besides, in assay [14], the Potency entry is “inactive”.

Consider `Cc1c(-c2cccc3c(CCCOc4cccc5ccccc45)c(C(=O)O)n(Cc4cccnc4)c23)c(COc2ccc(N3CCN([S+](=O)([O-])N(C)C)CC3)cc2)nn1C`, for which the Potency is 18.7 µM (active) in assay [1]; 23.5 µM (active) in assay [5]; 8.33 µM (active) in assay [9]; 20.9 µM (active) in assay [18]; 18.7 µM (active) in [10]; 16.6 µM (active) in assay [17]. For the same molecule, the Potency entry in [2] and in assay [11] was “inactive” each time.

`N=C1SC(=Cc2ccc(-c3ccc4c(c3)C(=O)NC4=O)o2)C(=O)N1c1ccc(Br)cc1`: the Potency in [1] is 2.96 µM (active); in assay [19], 2.64 µM (active); in assay [3], 2.96 µM (active); in [5], 3.32 µM (active); in [7] it was 1.66 µM (active); in [8] it was 2.35 µM (active). The Potency in [10] was 2.09 µM (active); in [12] it was 3.32 µM (active); in [17], 2.64 µM (active). The Potency entry in assay [2], in assay [13] and in assay [14] was “inactive” each time.

As to `CCn1c(-c2nonc2N)nc2cncc(CNC3CCNCC3)c21`, the Potency entry in assay [1] and in assay [6] was “inactive” throughout. Further, the Potency is 18.7 µM (active) in assay [16]; 18.7 µM (active) in assay [3]; 5.9 µM (active) in assay [10]; 4.18 µM (active) in assay [11]; 20.9 µM (active) in [14].

For `OC[C@H]1O[C@@H](OCCc2ccc(O)cc2)[C@H](O)[C@@H](O)[C@H]1O`, the Potency result in assay [1], in assay [2], in assay [10], in assay [11], in [12] and in assay [17] was “inactive” in each case. In addition, in assay [13], the Potency entry is “inactive”. The Potency is 29.6 µM (active) in assay [4], 20.9 µM (active) in assay [6], 5.9 µM (active) in [7] and 0.662 µM (active) in [9]. In [20], the molecule was called inactive.

Consider `Nc1[nH]nc2nnc(-c3c(-c4ccccc4)nn4ccccc34)cc12`, for which the Potency entry in assay [1], in assay [12] and in assay [17] was “inactive” each time. The Potency in [2] is 2.64 µM (active); in assay [15] it was 0.209 µM (active); in [3], 20.9 µM (active); in [6], 5.26 µM (active); in [7], 3.72 µM (active); in assay [8], 6.62 µM (active). Moreover, the Potency is 1.66 µM (active) in assay [9]; 4.18 µM (active) in assay [18]; 9.35 µM (active) in assay [10]; 7.43 µM (active) in [11]; 0.235 µM (active) in assay [13]; 0.166 µM (active) in assay [14].

As for `C[C@]12CCC3=C4CCC(=O)C=C4CC[C@@H]3[C@H]1CC[C@@]2(O)CC#N`, the Potency result in assay [1], in [16], in [6], in assay [8], in assay [10] and in [12] was “inactive” throughout. The Potency entry in assay [17] and in assay [14] was “inactive” throughout. In assay [5], the viability was 162%.

The values are drawn from PubChem BioAssay (NCATS).
